Laboratory results from PubChem BioAssay (NCATS).
Values joined by “and” are separate entries in the source; they are usually repeats but may differ in a detail not shown here. Identical values can stand only once. Inconclusive results are not listed. Values without a mark were called inactive. Active and inactive are the calls of the source. Unless noted, calls follow the shape of the full dose curve. Numbered stars: 1 amine (or outer) side, 2 acyl side, 3 side chain; on linkers, the order of the positions; unused ones are H or OH. Bridge positions count the residues as written; N and C are the ends. Square brackets hold non-standard residues; d marks the D form. Peptide text beside a SMILES is read from it. I, II: the chains in the order shown. Actinocin(9to1) = Cc1c2oc3c(C)ccc(C(=O)[*:1])c3nc-2c(C(=O)[*:2])c(N)c1=O; NMeV = CN[C@H](C(=O)O)C(C)C; Sar = CNCC(=O)O

Experiment: VSVG counterscreen qHTS to identify inhibitors of SARS-CoV-2 cell entry (AID 1645847); also: nearly all actives have a fitted effect of over 65% in size
Conditions: VSV-G pseudotyped particle entry, luciferase; series mostly up to 57.2 µM; activity change, negative = inhibition: at the top concentration
How it was run: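 Luminescence from a luciferase reporter, normalised to bald particle and VSV-G pseudotyped particle wells, is the read-out. Cells are HEK293 expressing human ACE2, exposed to compound 1 h before a 48 h particle infection at 37 °C.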
% is scaled to controls: 0 for no effect and ±100 for the full control effect; potency is read from the fitted curve at half-maximal effect.

Compound | Potency | activity change, negative = inhibition
Cc1c2oc3c(C)ccc(C(=O)N[C@@H]4C(=O)N[C@H](C(C)C)C(=O)N5CCC[C@H]5C(=O)N(C)CC(=O)N(C)[C@@H](C(C)C)C(=O)O[C@@H]4C)c3nc-2c(C(=O)N[C@@H]2C(=O)N[C@H](C(C)C)C(=O)N3CCC[C@H]3C(=O)N(C)CC(=O)N(C)[C@@H](C(C)C)C(=O)O[C@@H]2C)c(N)c1=O (I: T[dV]P[Sar][NMeV] / II: T[dV]P[Sar][NMeV]; ester I:1-I:C, II:1-II:C; linker I:N-II:N via Actinocin(9to1)) | 42.9 nM (active) | 
CC(CN(C)C)CN1c2ccccc2CCc2ccccc21 (centres undefined) | 1920 nM (active) | 
CC(C)(C)C(=O)OCOP(=O)(COCCn1cnc2c(N)ncnc21)OCOC(=O)C(C)(C)C | 15.2 nM (active) | 
CN(C)C(=O)C(CCN1CCC(O)(c2ccc(Cl)cc2)CC1)(c1ccccc1)c1ccccc1 | 24100 nM (active) | 
C=C(CC)C(=O)c1ccc(OCC(=O)O)c(Cl)c1Cl | 1920 nM (active) | 
CC[C@]1(O)C[C@H]2CN(CCc3c([nH]c4ccccc34)[C@@](C(=O)OC)(c3cc4c(cc3OC)N(C=O)[C@H]3[C@@](O)(C(=O)OC)[C@H](OC(C)=O)[C@]5(CC)C=CCN6CC[C@]43[C@@H]65)C2)C1 | 17.1 nM (active) | 
Cc1nc(Nc2ncc(C(=O)Nc3c(C)cccc3Cl)s2)cc(N2CCN(CCO)CC2)n1 | 3830 nM (active) | 
COC(c1ccccc1)(c1ccccc1)[C@H](Oc1nc(C)cc(C)n1)C(=O)O |  | -5.44%
Cc1cn([C@H]2C[C@H](N=[N+]=[N-])[C@@H](CO)O2)c(=O)[nH]c1=O | 429 nM (active) | 
CCC1=C[C@@H]2CN(C1)Cc1c([nH]c3ccccc13)[C@@](C(=O)OC)(c1cc3c(cc1OC)N(C)[C@H]1[C@@](O)(C(=O)OC)[C@H](OC(C)=O)[C@]4(CC)C=CCN5CC[C@]31[C@@H]54)C2 | 1670 nM (active) | 
CN1CCC(=C2c3ccccc3C=Cc3ccccc32)CC1 | 192 nM (active) | 
CC(=O)[C@]1(O)Cc2c(O)c3c(c(O)c2[C@@H](O[C@H]2C[C@H](N)[C@H](O)[C@H](C)O2)C1)C(=O)c1ccccc1C3=O | 85.7 nM (active) | 
COc1c(C)c2c(c(O)c1C/C=C(\C)CCC(=O)OCCN1CCOCC1)C(=O)OC2 | 429 nM (active) | 
CC[C@]1(O)C[C@@H]2CN(CCc3c([nH]c4ccccc34)[C@@](C(=O)OC)(c3cc4c(cc3OC)N(C)[C@H]3[C@@](O)(C(=O)OC)[C@H](OC(C)=O)[C@]5(CC)C=CCN6CC[C@]43[C@@H]65)C2)C1 | 34.1 nM (active) | 
COC(=O)Nc1nc2ccc(C(=O)c3ccccc3)cc2[nH]1 | 1520 nM (active) | 
CNCCC(Oc1ccc(C(F)(F)F)cc1)c1ccccc1 (centres undefined) | 121 nM (active) | 
CCc1c2c(nc3ccc(OC(=O)N4CCC(N5CCCCC5)CC4)cc13)-c1cc3c(c(=O)n1C2)COC(=O)[C@]3(O)CC | 171 nM (active) | 
CN(C)CCCN1c2ccccc2Sc2ccc(Cl)cc21 | 17100 nM (active) | 
COc1c(C)c2c(c(O)c1C/C=C(\C)CCC(=O)O)C(=O)OC2 | 482 nM (active) | 
CCCc1cc(=O)[nH]c(=S)[nH]1 |  | -8.18%
CC(=O)Oc1ccccc1C(=O)Nc1ncc([N+](=O)[O-])s1 | 1080 nM (active) | 
CC/C(=C(\c1ccccc1)c1ccc(OCCN(C)C)cc1)c1ccccc1 | 49400 nM (active) | 
Nc1ccn([C@@H]2O[C@H](CO)[C@@H](O)C2(F)F)c(=O)n1 | 304 nM (active) | 

Experiment: Primary qHTS for inhibitors of nuclear receptor binding SET domain protein 2 (NSD2) in an isogenic RCH-ACV NSD2 p.E1099K mutant (9B) (AID 1645876; active = well fitted curve in the direction sought with a large enough effect; an effect the other way counts as inactive or inconclusive; also: nearly all actives have a fitted effect of over 70% in size)
Conditions: RCH-ACV NSD2 E1099K (9B) viability, CellTiter-Glo, 72 h; series mostly up to 44.9 µM; activity change, negative = viability loss: at the top concentration; outcome: at the top concentration

Compound | Potency | activity change, negative = viability loss
COC[C@H]1OC(=O)c2coc3c2[C@@]1(C)C1=C(C3=O)C2CCC(=O)[C@@]2(C)C[C@H]1OC(C)=O (some centres undefined) | 1.84 µM (active) and 7.42 µM (active) | 
CN(C)CCN(C)CCc1ccc(Cl)c(Cl)c1 |  | -11.6%
O=C(O)P(=O)(O)O | inactive | 

Experiment: Primary qHTS for inhibitors of nuclear receptor binding SET domain protein 2 (NSD2) in an RCH-ACV wild type WT cells (2C) (AID 1645877; active = well fitted curve in the direction sought with a large enough effect; an effect the other way counts as inactive or inconclusive; also: nearly all actives have a fitted effect of over 70% in size)
Conditions: RCH-ACV (leukaemia line) NSD2 WT (2C) viability, CellTiter-Glo, 72 h; series mostly up to 44.9 µM; activity change, negative = cell killing: at the top concentration; outcome: at the top concentration

Compound | Potency | activity change, negative = cell killing
COC[C@H]1OC(=O)c2coc3c2[C@@]1(C)C1=C(C3=O)C2CCC(=O)[C@@]2(C)C[C@H]1OC(C)=O (some centres undefined) | 2.59 µM (active) and 18.3 µM (active) and 7.42 µM (active) | 
CN(C)CCN(C)CCc1ccc(Cl)c(Cl)c1 |  | -14%
O=C(O)P(=O)(O)O | inactive | 
